Experimental findings from paper PMC7862700, “An all-to-all approach to the identification of sequence-specific readers for epigenetic DNA modifications on cytosine” are described below.

Holding throughout (test): DAPPL (digital affinity profiling via proximity ligation, sequencing); 10 mM Tris-HCl pH 7.5, 50 mM NaCl, 1 mM DTT, 4% glycerol, room temperature, 30 min; GST-TFs on glutathione beads, 16-mer random dsDNA library, 0.1% formaldehyde crosslink after washing; high values mean tight binding
Settings in all cases: protein: recombinant; tags: N-terminal GST; dsDNA, one strand shown

The target in one assay is T1, ERF (Homo sapiens, UniProt P50548 1-548).
T1 sequence: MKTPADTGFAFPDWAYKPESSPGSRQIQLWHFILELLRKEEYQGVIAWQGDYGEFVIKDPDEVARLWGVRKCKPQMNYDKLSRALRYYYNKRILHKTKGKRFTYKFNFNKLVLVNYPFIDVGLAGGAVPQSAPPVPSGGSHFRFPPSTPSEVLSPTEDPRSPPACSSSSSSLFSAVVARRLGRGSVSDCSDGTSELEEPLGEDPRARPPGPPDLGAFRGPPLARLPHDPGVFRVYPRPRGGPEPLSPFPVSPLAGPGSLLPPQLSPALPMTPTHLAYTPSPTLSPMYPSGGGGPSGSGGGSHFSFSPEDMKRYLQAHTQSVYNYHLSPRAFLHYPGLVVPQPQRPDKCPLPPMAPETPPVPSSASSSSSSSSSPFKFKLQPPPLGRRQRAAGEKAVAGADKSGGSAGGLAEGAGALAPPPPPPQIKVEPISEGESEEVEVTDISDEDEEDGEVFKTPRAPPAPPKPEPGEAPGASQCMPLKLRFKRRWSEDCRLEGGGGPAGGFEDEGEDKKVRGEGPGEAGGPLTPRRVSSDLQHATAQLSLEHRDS
In outline: (§1)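 Pools were built from human transcription factors expressed in yeast as GST fusions, captured on glutathione beads and DNA-barcoded, along with a tag-only sample. Incubation with 200 nmole of a 16-mer random double-stranded DNA library lasted 30 min at room temperature in Tris/NaCl/DTT/glycerol buffer, and was followed by washing, 0.1% formaldehyde crosslinking, proximity ligation, PCR amplification and Illumina NextSeq500 sequencing. Binding signal is the quotient of each hexamer's read frequency for a factor and its frequency for the tag-only sample.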

The target in a further assay is T2, ETV3L (Homo sapiens, UniProt Q6ZN32 1-361).
T2 sequence: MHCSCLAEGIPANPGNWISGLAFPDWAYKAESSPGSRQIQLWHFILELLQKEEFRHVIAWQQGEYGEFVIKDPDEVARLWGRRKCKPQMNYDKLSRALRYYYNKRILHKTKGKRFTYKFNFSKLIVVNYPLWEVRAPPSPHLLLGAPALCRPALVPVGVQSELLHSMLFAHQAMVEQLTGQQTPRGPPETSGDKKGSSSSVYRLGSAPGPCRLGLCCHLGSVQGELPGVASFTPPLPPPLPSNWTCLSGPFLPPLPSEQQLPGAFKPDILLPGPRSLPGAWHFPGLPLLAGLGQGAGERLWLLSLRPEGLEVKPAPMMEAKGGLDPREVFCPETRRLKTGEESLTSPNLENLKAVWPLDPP
A digest of the protocol:
as §1

The next assay concerns the target T3, ETS2 (Homo sapiens, UniProt P15036 1-469).
T3 sequence: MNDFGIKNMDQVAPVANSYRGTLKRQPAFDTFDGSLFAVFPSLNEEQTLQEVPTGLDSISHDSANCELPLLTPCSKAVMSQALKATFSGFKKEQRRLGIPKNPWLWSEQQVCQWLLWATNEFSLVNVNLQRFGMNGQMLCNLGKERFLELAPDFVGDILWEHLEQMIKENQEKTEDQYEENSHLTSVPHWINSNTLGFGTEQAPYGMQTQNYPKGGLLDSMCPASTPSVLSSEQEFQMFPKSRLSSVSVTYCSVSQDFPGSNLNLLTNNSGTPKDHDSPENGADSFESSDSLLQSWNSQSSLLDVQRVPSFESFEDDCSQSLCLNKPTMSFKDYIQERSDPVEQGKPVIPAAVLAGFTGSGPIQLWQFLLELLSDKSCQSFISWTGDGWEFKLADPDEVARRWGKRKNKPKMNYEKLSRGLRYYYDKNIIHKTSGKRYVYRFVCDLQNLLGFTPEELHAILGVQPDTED
In outline: as §1

For the next assay, the target named is T4, SPDEF (Homo sapiens, UniProt O95238 1-335).
T4 sequence: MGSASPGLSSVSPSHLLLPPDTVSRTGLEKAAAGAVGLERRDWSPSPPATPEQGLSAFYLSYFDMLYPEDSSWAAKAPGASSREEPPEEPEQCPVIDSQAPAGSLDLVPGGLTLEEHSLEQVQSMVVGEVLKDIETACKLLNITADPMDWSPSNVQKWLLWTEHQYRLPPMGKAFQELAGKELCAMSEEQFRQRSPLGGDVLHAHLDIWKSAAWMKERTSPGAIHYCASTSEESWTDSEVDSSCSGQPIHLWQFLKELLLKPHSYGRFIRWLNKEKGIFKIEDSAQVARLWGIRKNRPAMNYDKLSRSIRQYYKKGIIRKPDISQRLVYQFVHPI
In outline:
as §1

Another assay addresses T5, ETV7 (Homo sapiens, UniProt Q9Y603 1-341).
T5 sequence: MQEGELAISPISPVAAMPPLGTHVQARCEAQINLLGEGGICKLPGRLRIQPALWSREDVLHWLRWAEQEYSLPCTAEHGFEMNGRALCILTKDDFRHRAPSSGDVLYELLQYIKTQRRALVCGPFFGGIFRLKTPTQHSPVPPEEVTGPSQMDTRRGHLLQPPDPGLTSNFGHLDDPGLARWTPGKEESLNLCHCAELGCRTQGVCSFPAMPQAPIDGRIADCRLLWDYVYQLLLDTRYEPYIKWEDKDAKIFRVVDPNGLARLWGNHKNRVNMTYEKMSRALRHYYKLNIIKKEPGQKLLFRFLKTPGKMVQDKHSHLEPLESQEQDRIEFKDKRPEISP
In outline:
as §1

The target in the next assay is T6, ELF5 (Homo sapiens, UniProt Q9UKW6-2 1-255).
T6 sequence: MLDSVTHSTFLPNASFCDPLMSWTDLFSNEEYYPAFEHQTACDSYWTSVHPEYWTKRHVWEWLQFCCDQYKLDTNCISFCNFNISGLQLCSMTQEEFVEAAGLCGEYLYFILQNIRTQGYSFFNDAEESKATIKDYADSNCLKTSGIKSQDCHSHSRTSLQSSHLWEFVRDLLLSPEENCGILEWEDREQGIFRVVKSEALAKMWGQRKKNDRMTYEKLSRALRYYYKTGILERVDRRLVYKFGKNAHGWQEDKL
A digest of the protocol: as §1

The next assay has as its target T7, ETV3 (Homo sapiens, UniProt P41162-2 1-143).
T7 sequence: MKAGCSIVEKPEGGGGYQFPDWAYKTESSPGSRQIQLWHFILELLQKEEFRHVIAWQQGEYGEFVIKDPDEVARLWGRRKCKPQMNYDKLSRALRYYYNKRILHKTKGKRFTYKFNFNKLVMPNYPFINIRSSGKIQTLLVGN
In outline:
as §1

In the next assay the target is ETV6 (Homo sapiens, UniProt P41212 1-452). A digest of the protocol: as §1
Sequence of ETV6 (P41212 whole entry): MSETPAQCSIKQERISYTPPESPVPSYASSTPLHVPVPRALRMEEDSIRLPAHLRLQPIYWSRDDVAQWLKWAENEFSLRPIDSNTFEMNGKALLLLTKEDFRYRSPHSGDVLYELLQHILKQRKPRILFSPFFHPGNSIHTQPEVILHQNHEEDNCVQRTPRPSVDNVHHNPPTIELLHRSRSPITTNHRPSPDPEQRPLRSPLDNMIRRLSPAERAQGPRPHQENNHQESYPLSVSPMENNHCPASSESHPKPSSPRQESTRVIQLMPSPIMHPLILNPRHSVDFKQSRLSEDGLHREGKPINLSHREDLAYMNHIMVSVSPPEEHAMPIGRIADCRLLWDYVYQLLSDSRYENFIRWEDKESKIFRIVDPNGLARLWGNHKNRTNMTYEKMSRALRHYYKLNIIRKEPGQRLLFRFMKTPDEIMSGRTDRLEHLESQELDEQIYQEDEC

Regarding AAGGTA, the binding signal in the assay with ERF was 1.05 fold enrichment (6-mer frequency, TF over GST control); with ETV3L, 1.14 fold enrichment (6-mer frequency, TF over GST control); in the assay with ETS2 it was 1.11 fold enrichment (6-mer frequency, TF over GST control); with SPDEF it was 1.16 fold enrichment (6-mer frequency, TF over GST control); in the assay with ETV7, 1.18 fold enrichment (6-mer frequency, TF over GST control); in the assay with ELF5, 1.06 fold enrichment (6-mer frequency, TF over GST control). Also, the binding signal in the assay with ETV3 was 1.09 fold enrichment (6-mer frequency, TF over GST control); with ETV6, 1.19 fold enrichment (6-mer frequency, TF over GST control).

Consider ATCTTT, for which the binding signal with ERF was 1.22 fold enrichment (6-mer frequency, TF over GST control); with ETV3L, 1.34 fold enrichment (6-mer frequency, TF over GST control); in the assay with ETS2, 1.18 fold enrichment (6-mer frequency, TF over GST control); in the assay with SPDEF, 1.17 fold enrichment (6-mer frequency, TF over GST control); with ETV7 it was 1.13 fold enrichment (6-mer frequency, TF over GST control); with ELF5 it was 1.21 fold enrichment (6-mer frequency, TF over GST control). Further, the binding signal in the assay with ETV3 was 1.21 fold enrichment (6-mer frequency, TF over GST control); with ETV6, 1.2 fold enrichment (6-mer frequency, TF over GST control).

Take TGCCCG: the binding signal with ERF was 1.13 fold enrichment (6-mer frequency, TF over GST control); with ETV3L, 1.16 fold enrichment (6-mer frequency, TF over GST control); with ETS2 it was 1.26 fold enrichment (6-mer frequency, TF over GST control); with SPDEF, 1.28 fold enrichment (6-mer frequency, TF over GST control); with ETV7, 1.34 fold enrichment (6-mer frequency, TF over GST control); with ELF5, 1.19 fold enrichment (6-mer frequency, TF over GST control). Moreover, the binding signal was 1.24 fold enrichment (6-mer frequency, TF over GST control) with ETV3 and 1.19 fold enrichment (6-mer frequency, TF over GST control) with ETV6.

As to ATGATC, the binding signal with ERF was 1.33 fold enrichment (6-mer frequency, TF over GST control); with ETV3L, 1.22 fold enrichment (6-mer frequency, TF over GST control); in the assay with ETS2, 1.16 fold enrichment (6-mer frequency, TF over GST control); with SPDEF, 1.27 fold enrichment (6-mer frequency, TF over GST control); in the assay with ETV7 it was 1.22 fold enrichment (6-mer frequency, TF over GST control); with ELF5 it was 1.22 fold enrichment (6-mer frequency, TF over GST control). Moreover, the binding signal with ETV3 is 1.2 fold enrichment (6-mer frequency, TF over GST control); with ETV6, 1.19 fold enrichment (6-mer frequency, TF over GST control).

As for TGGTAC, the binding signal in the assay with ERF is 1.11 fold enrichment (6-mer frequency, TF over GST control); with ETV3L, 1.21 fold enrichment (6-mer frequency, TF over GST control); with ETS2 it was 1.19 fold enrichment (6-mer frequency, TF over GST control); with SPDEF, 1.11 fold enrichment (6-mer frequency, TF over GST control); with ETV7, 1.14 fold enrichment (6-mer frequency, TF over GST control); with ELF5, 1.14 fold enrichment (6-mer frequency, TF over GST control). Further, the binding signal with ETV3 was 1.14 fold enrichment (6-mer frequency, TF over GST control); in the assay with ETV6 it was 1.14 fold enrichment (6-mer frequency, TF over GST control).

Take TGTTCA: the binding signal was 1.32 fold enrichment (6-mer frequency, TF over GST control) with ERF; 1.23 fold enrichment (6-mer frequency, TF over GST control) in the assay with ETV3L; 1.2 fold enrichment (6-mer frequency, TF over GST control) with ETS2; 1.3 fold enrichment (6-mer frequency, TF over GST control) in the assay with SPDEF; 1.25 fold enrichment (6-mer frequency, TF over GST control) in the assay with ETV7; 1.2 fold enrichment (6-mer frequency, TF over GST control) in the assay with ELF5. The binding signal with ETV3 is 1.25 fold enrichment (6-mer frequency, TF over GST control); with ETV6, 1.14 fold enrichment (6-mer frequency, TF over GST control).

Regarding TAGAAG, the binding signal in the assay with ERF is 1.42 fold enrichment (6-mer frequency, TF over GST control); with ETV3L, 1.17 fold enrichment (6-mer frequency, TF over GST control); with ETS2, 1.12 fold enrichment (6-mer frequency, TF over GST control); with SPDEF, 1.06 fold enrichment (6-mer frequency, TF over GST control); in the assay with ETV7 it was 1.24 fold enrichment (6-mer frequency, TF over GST control); with ELF5, 1.12 fold enrichment (6-mer frequency, TF over GST control). The binding signal with ETV3 is 1.12 fold enrichment (6-mer frequency, TF over GST control); in the assay with ETV6, 1.17 fold enrichment (6-mer frequency, TF over GST control).

Take CAAATT: the binding signal with ERF was 1.17 fold enrichment (6-mer frequency, TF over GST control); with ETV3L, 1.18 fold enrichment (6-mer frequency, TF over GST control); in the assay with ETS2, 1.17 fold enrichment (6-mer frequency, TF over GST control); with SPDEF, 1.12 fold enrichment (6-mer frequency, TF over GST control); in the assay with ETV7, 1.14 fold enrichment (6-mer frequency, TF over GST control); in the assay with ELF5 it was 1.1 fold enrichment (6-mer frequency, TF over GST control). Besides, the binding signal in the assay with ETV3 is 1.13 fold enrichment (6-mer frequency, TF over GST control); in the assay with ETV6 it was 1.1 fold enrichment (6-mer frequency, TF over GST control).
